# Bioassay records from PubChem.
# TPT1 inhibitor – Candida albicans TPT1 enzyme inhibitors, primary screen, biochemical, fluorescence polarization; hit rate 0.81% among 300,000; AID 1962, 2009; recombinant caTPT1, FP RNA substrate dephosphorylation; inhibition, % at 5 µM;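 active = inhibition above the mean of all tested compounds plus 3 SD, set per screening campaign, cut at about 24% in these data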;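 note: plate controls were DMSO alone for no effect and ferristatin control at 100 nM for full effect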
# Platelet DG rel – inhibitors of platelet dense granule secretion, primary screen, cell-based, MLPCN, human platelets | inhibition, %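 (compounds screened at 7.5 µM in platelet-rich plasma)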 | human platelet-rich plasma, SFLLRN dense granule ATP release, luminescence | hit rate 0.22% among 300,000;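 active = mean replicate score, as percent of positive control, at or above 50; inconclusive = mean below 50 but at least one replicate at or above 50; inactive = mean and every replicate below 50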
# WT yeast gro inh – growth inhibition of WT strain, primary screen, mitochondrial fusion inhibitor project, WT and mutant strains, chemical genetic. mitochondrial fusion phenotypic screen. inhibition, % at 10 µM. hit rate 2.1% among 190,000; in the data active = inhibition above about 58%; tested in S. cerevisiae
# SKKanGAS inh – S. pyogenes SKKanGAS growth inhibitors in kanamycin, primary screen, streptokinase expression inhibitor project, SKKanGAS strain, BacTiter-Glo luminescence; 6 h; inhibition, % at 7.5 µM; hit rate 1.3% among 300,000; AID 1662, 2009;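 active = mean replicate score, as percent of positive control median, at least 50; inconclusive = mean below 50 but one replicate at or above 50; inactive = mean and every replicate below 50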;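 note: strain carries kanamycin resistance gene driven by streptokinase promoter and grows in 40 µg/ml kanamycin; loss of luminescence reflects streptokinase promoter inhibition or plain growth inhibition; 0% = median of DMSO wells and 100% = positive control at its reference dose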
# Rtt109 HAT inh – inhibitors of C. albicans Rtt109/Vps75 HAT, primary screen, biochemical, ThioGlo CoA-SH fluorescence, plate reader; hit rate 0.16% among 330,000; purified Rtt109/Vps75, 4 h; AID 540336, 2011; inhibition, % at 34.9 µM;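 active = inhibition of at least 50% in every replicate; inconclusive = best replicate reaches 50% inhibition but some replicates fall short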
# Target sequence (Q5AAJ8 whole entry, looked up): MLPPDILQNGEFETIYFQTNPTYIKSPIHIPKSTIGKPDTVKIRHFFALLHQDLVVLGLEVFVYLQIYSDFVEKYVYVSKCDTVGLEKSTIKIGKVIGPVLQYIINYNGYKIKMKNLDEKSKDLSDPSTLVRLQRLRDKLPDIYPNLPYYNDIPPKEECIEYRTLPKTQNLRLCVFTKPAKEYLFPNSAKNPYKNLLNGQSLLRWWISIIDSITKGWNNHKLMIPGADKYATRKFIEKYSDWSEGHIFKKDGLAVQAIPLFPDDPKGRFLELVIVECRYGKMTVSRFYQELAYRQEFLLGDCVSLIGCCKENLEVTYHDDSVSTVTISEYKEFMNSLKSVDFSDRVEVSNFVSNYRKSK
# PHOSPHO1 block – PubChem AID 1565; inhibition, % at 13.3 µM; Phosphoethanolamine/phosphocholine phosphatase (Homo sapiens), Q8TCT1; recombinant PHOSPHO1, absorbance phosphatase assay; hit rate 1.1% among 290,000; in the data active = inhibition above about 60%
# Active calls of the source: *; ? = inconclusive; nt = not tested or not shown. This is a sample that favours compounds with a hit; in the whole collection about 3.9% have one here.
SMILES,TPT1 inhibitor,Platelet DG rel,WT yeast gro inh,SKKanGAS inh,Rtt109 HAT inh,PHOSPHO1 block
C/C(=N/N=C/c1ccc(N(C)C)cc1)c1ccccc1,1,56*,-2,-2,-6,-4
Cc1ccc(C2=N/C(=C\c3ccc(F)cc3)C(=O)N2)cc1,nt,nt,nt,nt,-2,nt
O=C(N/C(=C/c1ccccc1F)C(=O)N1CCCCC1)c1ccccc1,6,-3,nt,-3,4,26
Cc1cccc(-c2oc3ccccc3c2-c2ccc3c(c2)OCO3)c1,0,2,nt,52*,-1,4
O=C(NCc1ccc(F)cc1)C(=O)Nc1nc(C23CC4CC(CC(C4)C2)C3)cs1,0,-3,44,109*,-2,-7
CC(=O)N(/N=C1\Sc2ccccc2C1=O)c1ccc(C)cc1C,-8,24,-1,-1,-8,94*
COc1cccc(NC(=S)N2CCN(C/C=C/c3ccccc3)CC2)c1,1,4,16,2,-8,-36
COC(=O)c1cc2c(ccn2-c2ccc(F)cc2)n1CC(=O)C(C)(C)C,2,1,5,-3,54*,16
Cn1c(=O)c2c(nc(SCc3ccccc3)n2Cc2ccc(Cl)cc2)n(C)c1=O,-5,-3,42,80*,1,-14
O=S(=O)(Nc1ccc(N=Nc2ccccc2)cc1)c1ccccc1,-4,2,-4,3,-2,-5
O=C(Nc1ccc2ccccc2c1)c1ccc(Cl)cc1Cl,-2,-10,nt,32,-5,42
O=C(c1ccc2[nH]c3c(c2c1)CCCC3)N1CCN(c2ccc(F)cc2)CC1,-2,-11,74*,19,2,-23
Cc1nc(N2CCN(c3ccccc3O)CC2)c2c(-c3ccccc3)csc2n1,2,-3,nt,?,-5,15
COc1ccc(C(C(=O)Nc2ccc(F)cc2)N(C(=O)Cn2nnc3ccccc32)C2CC2)cc1 (stereo not drawn),1,-2,68*,1,21,44
Cc1cc(NC(=O)/C(C#N)=C/c2ccc(-c3cccc(C(F)(F)F)c3)o2)n(-c2ccccc2)n1,10,6,27,19,-10,-9
CC1(C)OC(=O)N(c2ccccc2)C12C=Cc1cc(Br)ccc1O2 (stereo not drawn),-1,3,5,19,53*,1
CCN1CCN(C(=O)N[C@@H](C(=O)N[C@@H]2C(=O)N3[C@@H]2SC(C)(C)[C@@H]3C(=O)O)c2ccccc2)C(=O)C1=O,-3,-1,3,103*,nt,1
CC12CCC(c3c(C(=O)Nc4nccs4)nn(-c4ccccc4)c31)C2(C)C (stereo not drawn),0,19,76*,?,-1,-10
COc1cccc(-c2nnc(SCc3ccc(C#N)cc3)n2Cc2ccco2)c1,4,-16,27,-10,10,65*
Cc1noc(NS(=O)(=O)c2ccc(NC(=O)c3oc4ccc(Cl)cc4c3C)cc2)c1C,-4,15,nt,64*,27,19
NNC(=O)c1ccc(Cn2cc(Cl)cn2)cc1,0,-18,-8,-2,2,-4
Cn1nnnc1SCC1=C(C(=O)O)N2C(=O)[C@@H](NC(=O)[C@H](O)c3ccccc3)[C@H]2SC1,-1,1,-15,-2,4,-1
CC(C)(C)NC(=O)CSc1ccc(S(=O)(=O)N2CCOCC2)cn1,nt,nt,nt,nt,-5,nt
COc1ccc(S(=O)(=O)N2CCOCC2)cc1NC(=O)/C=C/c1ccccc1,nt,nt,nt,nt,20,nt
CN(Cc1ccccc1)C(=O)c1cccc(NC(=O)Cc2cccc([N+](=O)[O-])c2)c1,nt,nt,nt,nt,-1,nt
COCCCNc1nc2nonc2nc1N1CCC(C(C)N2CCOCC2)CC1 (stereo not drawn),-2,0,1,-7,-6,70*
Cc1c2cnccc2c(C)c2c1oc1ccccc12,nt,nt,nt,nt,3,nt
O=C1CSC(=S)N1c1cccnc1,2,2,3,1,-64,98*
C[C@H]1CN([C@@H](C)CO)C(=O)c2cccc(NC(=O)c3nc4ccccc4s3)c2O[C@H]1CN(C)C(=O)Nc1ccc(F)cc1,nt,nt,nt,nt,-4,nt
Cc1cc(NC(=O)Cn2c(=O)oc3ccccc32)no1,nt,nt,nt,nt,-13,nt
